Source: PubChem BioAssay (Tox21)
Records with an inconclusive call do not appear. Values without a mark were called inactive. The source made the active and inactive calls. Calls follow the shape of the dose curve; as a rule, active = well fitted cell-killing curve with a large enough effect in the repeat runs; inconclusive = weak or mixed curves, or effect the other way; inactive = flat fitted curve, though single readings scatter.

Assay: qHTS RealTime-Glo MT Cell Viability Assay in HepG2 cells - 40 hour (AID 1224870); also: nearly all actives have a fitted effect of over 50% in size
Settings: RealTime-Glo luminescence; series mostly up to 76.8 µM; activity change, negative = cytotoxic: at the top concentration
Source text: National Center for Advancing Translational Sciences [NCATS]
NIH Chemical Genomics Center [NCGC]
U.S. Environmental Protection Agency [EPA]
National Institutes of Environmental Health Sciences [NIEHS]
National Toxicology Program [NTP]
U.S. Food and Drug Administration [FDA]
Measure of cell viability is critical in the cell-base assay. Analysis of cell viability is necessary for the characterization of cell responses to cytotoxic drugs and environmental stress. A RealTime-Glo MT Cell Viability Assay to monitor cell viability in real time of continues cell culture during 40 hours of compound treatment was used to screen Tox21 10K library compounds in HepG2 cells. The RealTime-Glo MT Cell Viability Assay is a nonlytic, homogeneous, bioluminescent method to measure cell viability in real time using a simple, plate-based method. The assay involves adding NanoLuc luciferase and a cell-permeant prosubstrate to cells in culture. Viable cells reduce the proprietary prosubstrate to generate a substrate for NanoLuc luciferase. This substrate diffuses from cells into the surrounding culture medium, where it is rapidly used by the NanoLuc Enzyme to produce a luminescent signal. The signal correlates with the number of viable cells, making the assay well suited for cytotoxicity studies.
Tox21 Assay Protocol Summary:
The mixture of HepG2 cell suspension and reagents were dispensed at 600cells/6 ul/well in 1536-well tissue culture treated black solid bottom plates using a Multidrop dispenser. After the assay plates were incubated at a 37 C/5% CO2 incubator for 5 hours, 23 nL of compounds dissolved in DMSO, positive and negative controls was transferred to the assay plate by a pintool work station. The plates were incubated at 37 C for 40 hours. The luminescence intensity were measured at 0h, 8h, 16h, 24h, 32h and 40h time points using ViewLux plate reader during compound treatment.
% is scaled to controls: 0 for no effect and ±100 for the full control effect; potency is read from the fitted curve at half-maximal effect.

| Compound | activity change, negative = cytotoxic | Potency |
| --- | --- | --- |
| CCOc1nc(C(Cl)(Cl)Cl)ns1 | -6.73% | – |
| O=NN1CCCCC1 | 2.24% | – |
| OC(c1ccc(F)cc1)(c1cncnc1)c1ccccc1Cl (stereo not given) | -4.66% | – |
| CC(C)[N+](=O)[O-] | -3.07% | – |
| CCC1(c2ccccc2)C(=O)NC(=O)NC1=O | 0.403% | – |
| CCCSC(=O)N(CCC)CCC | -1.36% | – |
| CCCCOC(=O)c1ccccc1C(=O)O | 0.699% | – |
| Cc1nc(N)nc(N)n1 | -3.97% | – |
| CCOC(=O)N(C)C(=O)CSP(=S)(OCC)OCC | 0.126% | – |
| CC(C)(C)NCC(O)c1cc(Cl)c(N)c(Cl)c1 (stereo not given) | 0.149% [at 35.3 µM] | – |
| Cc1cccc(C#N)c1 | 0.425% | – |
| OC(c1ccccc1)(c1ccccc1)C1CCNCC1 | 0.167% [at 35.3 µM] | – |
| N#CC(CCc1ccc(Cl)cc1)(Cn1cncn1)c1ccccc1 (stereo not given) | – | 49 µM (active) |
| CC(C=O)Cc1ccc2c(c1)OCO2 (stereo not given) | -2.11% | – |
| CC(CCc1ccccc1)NC(C)C(O)c1ccc(O)cc1 (stereo not given) | -4.47% [at 35.3 µM] | – |
| CCN(CC)CCOC(=O)C(C)(c1ccccc1)c1ccccc1 | -1.75% [at 35.3 µM] | – |
| O=NN1CCN(N=O)CC1 | -5.97% | – |
| O=c1oc2ccccc2c(O)c1C1CCCc2ccccc21 (stereo not given) | -0.362% | – |
| CCc1cc2c(s1)-n1c(C)nnc1CN=C2c1ccccc1Cl | 2.07% [at 35.3 µM] | – |
| CC(C)COP(=O)(OCC(C)C)OCC(C)C | 0.352% | – |

| Compound | activity change, negative = cytotoxic | Potency |
| --- | --- | --- |
| O=[N+]([O-])c1cccc2c([N+](=O)[O-])cccc12 | -6.68% | – |
| O=[N+]([O-])c1cc(Cl)c(Cl)c(Cl)c1 | 3.62% | – |
| CN(N=O)C(N)=O | -2.2% | – |
| C[N+](C)=CCl | 0.508% | – |
| CCOP(=S)(OCC)Oc1ncn(-c2ccccc2)n1 | -0.729% | – |
| CNC(=O)N(C)c1nc2ccccc2s1 | 0.0609% | – |
| Cc1nnc2n1-c1sc(CCC(=O)N3CCOCC3)cc1C(c1ccccc1Cl)=NC2 | 0.163% [at 35.3 µM] | – |
| CN1C(=S)CN=C(c2ccccc2)c2cc(Cl)ccc21 | -1.61% [at 35.3 µM] | – |
| O=C(O)c1ccc2[nH]cc(CCCCN3CC=C(c4ccccc4)CC3)c2c1 | 2.7% [at 35.3 µM] | – |
| C#CCN1C(=O)COc2cc(F)c(N3C(=O)C4=C(CCCC4)C3=O)cc21 | -0.229% | – |
| CSc1nc(N=[N+]=[N-])nc(NC(C)C)n1 | -0.169% | – |
| CC(C(=O)c1ccccc1)N(C)C (stereo not given) | -0.654% [at 35.3 µM] | – |
| c1cc2c(c(N3CCNCC3)c1)OCCO2 | -9.64% [at 35.3 µM] | – |
| CCCCOC(=O)c1ccccc1N | 2.99% | – |
| CC(C)(C)OC(=O)c1ncn2c1[C@@H]1CCCN1C(=O)c1c(Br)cccc1-2 | 0.015% [at 35.3 µM] | – |
| O=P(O)(Oc1ccccc1)Oc1ccccc1 | 2.81% | – |
| CCSC(=O)N(CC)C1CCCCC1 | 1.97% | – |
| CC(=O)[C@H]1CC[C@H]2[C@@H]3CC[C@H]4C[C@H](O)CC[C@]4(C)[C@H]3C(=O)C[C@]12C | 1.44% [at 35.3 µM] | – |
| N#Cc1ccncc1 | 1.54% | – |
| Fc1cc(Br)ccc1CBr | 2.19% [at 35.3 µM] | – |
